Reference: PubChem BioAssay
Calls of active or inactive are those of the source. The rule behind the calls is not given here.

assay: chitosan synthesis blockers in C. neoformans – flow cytometry, Cibacron Brilliant Red staining (AID 1347148); settings: Cryptococcus neoformans chitosan, stronger effect = lower value; at 10 µM unless noted;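 note: compound exposure lasted three days at 37 degrees C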

Compound	fold fluorescence
Nc1ncnc2c1ncn2[C@@H]1CCCO1	2.55 [at 243.6 µM] (inactive)
CCCCCCCCCCCCCCCCCCOC[C@@H](COP(=O)([O-])OCC[N+](C)(C)C)OC	5.31 (inactive)
COc1ccc(CCN(C)CCC[C@@](C#N)(c2cc(OC)c(OC)c(OC)c2)C(C)C)cc1OC	4.22 [at 103.2 µM] (inactive)
CC(C)=CCC(O)C1=CC(=O)c2c(O)ccc(O)c2C1=O (stereo not given)	6.4 [at 173.4 µM] (inactive)
C=C[C@@H]1CN2CCC1C[C@H]2[C@H](O)c1ccnc2ccc(OC)cc12 (stereo not given in full)	3.61 [at 154.1 µM] (inactive)
C1CCC[C@H]2CCCN3CC[C@@H](CCCCCC[C@@H]4CCCN5CC[C@@H](CC1)O[C@@H]45)O[C@@H]23	6.06 [at 11.2 µM] (inactive)
CCCCOc1cc(C[C@H]2CNC(=O)N2)ccc1OC	8.15 [at 179.6 µM] (inactive)
O=C(O)CNC(=O)[C@H](CS)Cc1ccccc1	3.85 [at 197.4 µM] (inactive)
O=C(O)c1ccc(-c2c3nc(c(-c4ccc(C(=O)O)cc4)c4ccc([n-]4)c(-c4ccc(C(=O)O)cc4)c4nc(c(-c5ccc(C(=O)O)cc5)c5ccc2[n-]5)C=C4)C=C3)cc1.[Mn+3]	4.93 [at 57 µM] (inactive)
C=C(C)[C@H]1CC[C@@]2(C(=O)O)CC[C@@]3(C)[C@@H](CC[C@H]4[C@]5(C)CC[C@@H](O)C(C)(C)[C@H]5CC[C@@]43C)[C@H]12	3.34 [at 109.5 µM] (inactive)
CCCCC[C@@H](O)/C=C/[C@H]1[C@H](CC(=O)CCCCC(=O)O)[C@H](O)C[C@@H]1O	4.59 (inactive)
CCCCC[C@H](O)c1cccc(OCc2ccc3ccccc3n2)c1	5.53 (inactive)
CNC(=O)[C@@H]1O[C@H](n2cnc3c(NCc4cccc(I)c4)ncnc32)C(O)[C@@H]1O (stereo not given in full)	4.36 [at 98 µM] (inactive)
CCCCCCCCCCCCCC[C@H](F)C(=O)O	6.01 (inactive)
CCCCC/C=C\C/C=C\C/C=C\C/C=C\CCCC(=O)O[C@@H](COCCCCCCCCCCCCCCCC)COP(=O)([O-])OCC[N+](C)(C)C	5.54 (inactive)
C/C=C/C/C=C/CCC(=O)[C@@H]1O[C@@H]1C(N)=O	8.37 [at 223.9 µM] (inactive)
N#Cc1cc2c(OC[C@@H](O)CN3CCN(C(c4ccccc4)c4ccccc4)CC3)cccc2[nH]1	3.58 [at 107.2 µM] (inactive)
CCOC(=O)C1=C(C)NC(=S)N[C@H]1c1cccc(O)c1	3.63 [at 171 µM] (inactive)
CCCCC(C)(C)[C@@H](O)/C=C/[C@H]1[C@H](C/C=C\CCCC(=O)O)C(=O)C[C@@H]1O	4.79 (inactive)
CC(=O)O[C@@H]1C(=O)[C@]2(C)C([C@@H](OC(=O)c3ccccc3)[C@@]3(O)C[C@@H](OC(=O)[C@@H](O)[C@H](NC(=O)c4ccccc4)c4ccccc4)C(C)=C1C3(C)C)[C@@]1(OC(C)=O)CO[C@H]1C[C@H]2O (stereo not given in full)	4.34 [at 58.6 µM] (inactive)

Compound	fold fluorescence
CCCCC[C@@H](O)/C=C/[C@H]1[C@@H](C/C=C\CCCC(=O)O)[C@H](O)C[C@@H]1O	4.83 (inactive)
OC[C@@H]1NC[C@H](O)[C@H](O)[C@H]1O	8.15 [at 306.4 µM] (inactive)
CCCCCCCCCCCC[C@H](O)C(=O)O	5.23 (inactive)
CCCCC[C@@H](O)/C=C/[C@H]1[C@H](C/C=C\CCCC(=O)O)[C@@H](O)C[C@@H]1O	4.53 (inactive)
CCCCCCOC(=O)C1(O)CC2OC1(C)n1c3ccccc3c3c4c(c5c6ccccc6n2c5c31)C(=O)NC4 (stereo not given)	4.72 [at 9.3 µM] (inactive)
COc1ccc(CCCO[C@@H](Cn2ccnc2)c2ccc(OC)cc2)cc1	7.02 [at 136.4 µM] (inactive)
CCCCC[C@@H](O)/C=C/[C@H]1[C@@H]2C/C(=C/CCCC(=O)O)C[C@@H]2C[C@@H]1O	4.8 (inactive)
O=C(O)CCC/C=C\C[C@H]1[C@H](/C=C/[C@H](O)COc2cccc(Cl)c2)[C@@H](O)C[C@H]1O	4.34 (inactive)
CCCCCCCCCCCCCCCC(=O)C1=C(O)[C@H](CO)OC1=O	2.82 [at 135.7 µM] (active)
CCCCC[C@@H](O)/C=C/[C@H]1[C@H](CCCCCCC(=O)O)C(=O)C[C@@H]1O	4.03 (inactive)
CC[C@@]1([C@@H]2O[C@@H]([C@H]3O[C@@](O)(CO)[C@H](C)C[C@@H]3C)C[C@@H]2C)CC[C@H]([C@]2(C)CCC3(C[C@H](O)[C@@H](C)[C@@H]([C@@H](C)[C@@H](OC)[C@H](C)C(=O)O)O3)O2)O1 (stereo not given in full)	4.7 [at 72.2 µM] (inactive)
CC(C)[C@@H](O)CC[C@H](C)[C@@H]1CC[C@@H]2[C@H]3CC=C4C[C@H](O)CC[C@@]4(C)[C@@H]3CC[C@]21C	4.41 [at 124.2 µM] (inactive)
CCCCCCCCCCCCCCC[C@H](O)[C@@H](CO)NC(C)=O	4.64 (inactive)
CCCCCCCC/C=C\CCCCCCCCOC[C@@H](COP(=O)([O-])OCC[N+](C)(C)C)OC(C)=O	3.92 (inactive)
CC(/C=C/C(=O)NO)=C\[C@H](C)C(=O)c1ccc(N(C)C)cc1	17.7 [at 165.4 µM] (inactive)
O=C(O)CCC/C=C\C[C@@H]1C(=O)C[C@H](O)[C@H]1/C=C/[C@H](O)CCc1ccccc1	4.52 (inactive)
C=C1CC[C@@H](O)C/C1=C/C=C1\CCC[C@]2(C)[C@@H]1CC[C@H]2[C@@H](C)CC[C@H](O)C(C)(C)O	6.63 (inactive)
CCCCC[C@@H](O)/C=C/[C@H]1[C@H](C/C=C\CCCC(=O)O)[C@H](O)C[C@H]1O	4.85 (inactive)
C=CC[C@H]1/C=C(\C)C[C@@H](C)C[C@@H](OC)[C@@H]2O[C@](O)(C(=O)C(=O)N3CCCC[C@@H]3C(=O)O[C@@H](/C(C)=C/[C@H]3CC[C@H](O)[C@@H](OC)C3)[C@@H](C)[C@H](O)CC1=O)[C@@H](C)C[C@H]2OC	13.5 [at 62.2 µM] (inactive)
COC1=C2C[C@H](C)C[C@@H](OC)[C@@H](O)[C@H](C)/C=C(\C)[C@@H](OC(N)=O)[C@H](OC)/C=C\C=C(/C)C(=O)NC(=CC1=O)C2=O	25.2 [at 89.2 µM] (inactive)
